From PubChem BioAssay (Tox21)
Inconclusive results are not listed. Active and inactive are the calls of the source. Unless noted, the call rests on the fitted dose curve; in most records, active means well fitted curve in the direction sought with a large enough effect in the repeat runs; inconclusive means weak or mixed curves; inactive means no such curve, though single readings can be large; an effect the other way counts as inactive or inconclusive.

How the values were obtained:
[1] = qHTS assay to identify small molecule antagonists of the estrogen receptor alpha (ER-alpha) signaling pathway using the BG1 cell line in the presence of 0.1 nM 17-beta-estradiol - cell viability counter screen (AID 1259241); further: nearly all actives have a fitted effect of over 40% in size
Procedure, shortened: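 Estradiol-stimulated (0.1 nM) VM7Luc4E2 cells exposed to compounds 22 hr; viability measured by fluorescence of cleaved CellTiter-Fluor substrate after 30 min.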

[2] = qHTS assay to identify small molecule antagonists of the androgen receptor (AR) signaling pathway using the MDA cell line in the presence of 0.5 nM R1881 - cell viability counter screen (AID 1259242); further: nearly all actives have a fitted effect of over 45% in size
Procedure, shortened: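 R1881 at 0.5 nM final stimulated MDA-kb2 cells during 16 hr compound treatment at 37C. Cytotoxicity read: CellTiter-Fluor fluorescence after 30 min.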

[3] = molecular target: Androgen receptor (Homo sapiens) (UniProt P10275); assay: qHTS assay to identify small molecule antagonists of the androgen receptor (AR) signaling pathway using the MDA cell line in the presence of 0.5 nM R1881 (AID 1259243); further: nearly all actives have a fitted effect of over 50% in size; further: potency means the concentration at half of the fitted maximal effect
Procedure, shortened: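 We exposed MDA-kb2 cells to compounds under 0.5 nM R1881 stimulation for 16 hr at 37C and quantified MMTV-driven luciferase by luminescence.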

[4] = qHTS assay to identify small molecule phospholipidosis (PLD) inducers (AID 1259344; active means well fitted curve in the direction sought with a large enough effect; an effect the other way counts as inactive or inconclusive)
Procedure, shortened: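 HepG2 cells grown on collagen I take up LipidTOX Red while exposed to compound for 24 h; after fixation they are imaged at 20x and pit metrics are extracted.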

[5] = qHTS assay to identify small molecule HDAC inhibitors (AID 1259364); further: potency means the concentration at half of the fitted maximal effect;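 further: wild-type HCT-116 cells with endogenous class I/II HDAC activity; nearly all actives have a fitted effect of over 45% in size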; on activity change, negative = inhibition: top concentration of the series differs between compounds
Procedure, shortened: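 Relative class I and II HDAC activity is taken from the luminogenic signal in HCT-116 cells, with compound exposure 2 hr and reagent development 30 min at room temperature.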

[6] = qHTS assay to identify small molecule HDAC inhibitors - cell viability counter screen (AID 1259365); further: series mostly up to about 92 µM; nearly all actives have a fitted effect of over 50% in size
Procedure, shortened: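 After overnight seeding at 1,500 cells per well, wild-type HCT-116 cultures took up compounds in DMSO for 2hr at 37 C. Viable cell content came from luminescence with CellTiter-Glo.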

[7] = qHTS assay to identify small molecule agonists of the sonic hedgehog signaling (Shh) pathway - cell viability counter screen (AID 1259366); further: nearly all actives have a fitted effect of over 50% in size
Procedure, shortened: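 Same-well cytotoxicity read. Gli1-Luc reporter 3T3 cells; compounds 24hr, 37C/5% CO2; CellTiter-Fluor fluorescence.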

[8] = qHTS assay to identify small molecule antagonists of the sonic hedgehog signaling (Shh) pathway - cell viability counter screen (AID 1259367); further: nearly all actives have a fitted effect of over 55% in size
Procedure, shortened: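 After a 4 hr settling period, 3T3 Gli1-Luc cells were treated with DMSO-dissolved chemicals and conditioned medium, kept 24 hr at 37C in 5% CO2, and assayed for viability by CellTiter-Fluor fluorescence following 1 hr reagent incubation.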

[9] = qHTS assay to identify small molecule agonists of the sonic hedgehog signaling (Shh) pathway (AID 1259368; calls by dose curve;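 further: NIH/3T3-derived 3T3Gli1-Luc cells carrying a stable Gli1-driven firefly luciferase reporter; series mostly up to about 92 µM; nearly all actives have a fitted effect of over 15% in size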)
Procedure, shortened: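 Mouse fibroblast (NIH/3T3) reporter cells with stably integrated Gli1-Luc were treated 24 hr with compound; firefly luciferase luminescence served as the read-out.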

[10] = molecular target: Estrogen receptor (Homo sapiens) (UniProt P03372); assay: qHTS assay to identify small molecule antagonists of the estrogen receptor alpha (ER-alpha) signaling pathway using the BG1 cell line in the presence of 0.1 nM 17-beta-estradiol (AID 1259244); further: nearly all actives have a fitted effect of over 50% in size
Procedure, shortened: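 VM7Luc4E2; 4xERE-luciferase; 0.1 nM E2 final; 22 h co-incubation, 37C; ONE-Glo luminescence after 30 min at room temperature.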
On the % scale 0 is the no-effect control and ±100 the full control effect.

Chain of Androgen receptor (Homo sapiens) (P10275 whole entry, looked up): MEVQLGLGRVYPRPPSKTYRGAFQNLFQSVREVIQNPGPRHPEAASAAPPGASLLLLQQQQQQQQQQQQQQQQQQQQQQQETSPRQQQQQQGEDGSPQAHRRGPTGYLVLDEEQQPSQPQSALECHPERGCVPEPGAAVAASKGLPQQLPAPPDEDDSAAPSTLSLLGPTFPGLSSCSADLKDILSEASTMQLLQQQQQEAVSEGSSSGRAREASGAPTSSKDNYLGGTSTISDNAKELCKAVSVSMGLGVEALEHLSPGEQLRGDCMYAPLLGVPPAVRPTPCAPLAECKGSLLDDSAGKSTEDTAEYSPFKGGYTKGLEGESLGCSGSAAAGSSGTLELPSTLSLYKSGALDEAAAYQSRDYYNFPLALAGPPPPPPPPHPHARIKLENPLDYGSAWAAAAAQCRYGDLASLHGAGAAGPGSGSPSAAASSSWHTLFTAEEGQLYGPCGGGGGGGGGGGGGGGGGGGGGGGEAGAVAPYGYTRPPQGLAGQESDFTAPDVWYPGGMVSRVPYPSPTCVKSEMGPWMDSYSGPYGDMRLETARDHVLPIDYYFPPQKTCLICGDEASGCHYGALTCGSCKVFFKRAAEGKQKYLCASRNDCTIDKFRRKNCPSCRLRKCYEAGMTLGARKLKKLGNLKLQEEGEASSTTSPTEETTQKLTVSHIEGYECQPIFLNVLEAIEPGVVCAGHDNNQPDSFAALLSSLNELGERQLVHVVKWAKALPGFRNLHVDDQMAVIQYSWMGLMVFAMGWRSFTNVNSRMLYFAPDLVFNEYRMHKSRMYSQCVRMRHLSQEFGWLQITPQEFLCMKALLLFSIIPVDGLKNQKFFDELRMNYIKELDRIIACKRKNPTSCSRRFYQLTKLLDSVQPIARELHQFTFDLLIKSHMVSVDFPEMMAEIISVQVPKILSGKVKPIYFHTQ
Chain of Estrogen receptor (Homo sapiens) (P03372 whole entry, looked up): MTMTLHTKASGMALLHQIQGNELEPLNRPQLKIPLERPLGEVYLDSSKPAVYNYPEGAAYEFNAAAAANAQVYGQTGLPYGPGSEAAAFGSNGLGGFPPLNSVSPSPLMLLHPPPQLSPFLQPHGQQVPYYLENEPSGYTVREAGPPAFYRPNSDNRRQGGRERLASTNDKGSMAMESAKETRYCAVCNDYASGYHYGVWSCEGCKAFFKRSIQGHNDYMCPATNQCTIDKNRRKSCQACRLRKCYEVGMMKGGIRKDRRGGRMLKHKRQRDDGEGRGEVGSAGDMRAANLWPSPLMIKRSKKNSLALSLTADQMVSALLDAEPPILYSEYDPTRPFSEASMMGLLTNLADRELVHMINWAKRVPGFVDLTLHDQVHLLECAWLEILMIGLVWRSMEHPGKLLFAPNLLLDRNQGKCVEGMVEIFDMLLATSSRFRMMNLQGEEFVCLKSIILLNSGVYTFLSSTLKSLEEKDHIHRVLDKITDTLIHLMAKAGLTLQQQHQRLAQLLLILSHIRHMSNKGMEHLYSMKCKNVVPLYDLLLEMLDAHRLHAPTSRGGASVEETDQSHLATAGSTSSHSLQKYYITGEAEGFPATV

CN(C)CCn1nnnc1SCC1=C(C(=O)O)N2C(=O)[C@@H](NC(=O)Cc3csc(N)n3)[C@H]2SC1
inactive: outcome [1] | outcome [2] | Potency [3] | Potency [4] | Potency [5] | outcome [6] | Potency [7] | outcome [8] | Potency [9]

CCCCc1ccc2cccc(S(=O)(=O)O)c2c1
inactive: outcome [1] | outcome [2] | Potency [3] | outcome [10] | Potency [5] | outcome [6] | Potency [7] | outcome [8] | Potency [9]

CCOC(=O)Nc1ccc2c(c1)N(C(=O)CCN1CCOCC1)c1ccccc1S2
inactive: outcome [1] | outcome [2] | Potency [3] | outcome [10] | Potency [4] | Potency [5] | outcome [6] | Potency [7] | outcome [8] | Potency [9]

O=C(O)c1ccc[n+]([O-])c1
inactive: outcome [1] | outcome [2] | Potency [3] | outcome [10] | Potency [4] | Potency [5] | outcome [6] | Potency [7] | outcome [8] | Potency [9]

O=C1CC2(CCCC2)CC(=O)N1
inactive: outcome [1] | outcome [2] | Potency [3] | outcome [10] | Potency [5] | outcome [6] | Potency [7] | outcome [8] | Potency [9]

CCCCCCCCN(C)CCCCCCCC
inactive: outcome [1] | outcome [2] | Potency [3] | outcome [10] | Potency [5] | outcome [6] | Potency [7] | outcome [8] | Potency [9]

CC1(C)SC(C)(C)SC(C)(C)S1
inactive: outcome [1] | outcome [2] | Potency [3] | outcome [10] | outcome [6] | Potency [7] | outcome [8] | Potency [9]

CC1(C)OC(=O)Nc2ccc(Br)cc21
active: Potency [3] 9.44 µM
inactive: outcome [1] | outcome [2] | outcome [10] | Potency [5] | outcome [6] | Potency [7] | outcome [8] | Potency [9]

O=C(CCOCCOCCOCCOCCC(=O)Nc1c(I)cc(I)c(C(=O)O)c1I)Nc1c(I)cc(I)c(C(=O)O)c1I
inactive: outcome [1] | outcome [2] | Potency [3] | outcome [10] | Potency [5] | outcome [6] | Potency [9]

CCCC(C)CO (stereo not drawn)
inactive: outcome [1] | outcome [2] | Potency [3] | Potency [5] | outcome [6] | Potency [7] | outcome [8] | Potency [9]

CN1[C@@H]2CC[C@H]1CC(NC(=O)n1c(=O)[nH]c3ccccc31)C2 (stereo partly drawn)
inactive: outcome [1] | outcome [2] | Potency [3] | outcome [10] | Potency [4] | Potency [5] | outcome [6] | Potency [7] | outcome [8] | Potency [9]

CCN1CCN(c2cc3c(cc2F)c(=O)c(C(=O)O)cn3C2CC2)CC1
inactive: outcome [1] | outcome [2] | Potency [3] | Potency [4] | Potency [5] | outcome [6] | outcome [8] | Potency [9]

CCCCCCOC(=O)c1ccccc1O
inactive: outcome [1] | outcome [2] | Potency [3] | outcome [10] | outcome [6] | Potency [7] | outcome [8] | Potency [9]

NC1CCN(c2cccc(Cl)n2)CC1
inactive: outcome [1] | outcome [2] | Potency [3] | Potency [4] | Potency [5] | outcome [6] | Potency [7] | outcome [8] | Potency [9]

CCCCNc1ccccc1
inactive: outcome [1] | outcome [2] | Potency [3] | outcome [10] | Potency [5] | outcome [6] | Potency [7] | outcome [8] | Potency [9]

CC(C)CCCCCCN
inactive: outcome [1] | outcome [2] | Potency [3] | outcome [10] | Potency [5] | outcome [6] | Potency [7] | outcome [8] | Potency [9]

Cc1nc(-c2ccc(OCC(C)C)c(C#N)c2)sc1C(=O)O
inactive: outcome [1] | outcome [2] | Potency [3] | outcome [10] | Potency [4] | outcome [6] | Potency [7] | outcome [8]
active: Potency [5] 335 nM

COc1cccc(Br)c1
inactive: outcome [1] | outcome [2] | Potency [3] | outcome [10] | outcome [6] | Potency [7] | outcome [8] | Potency [9]

CCCCCCOC(=O)CC(CC(=O)OCCCCCC)(OC(=O)CCC)C(=O)OCCCCCC
inactive: outcome [1] | outcome [2] | Potency [3] | outcome [10] | Potency [5] | outcome [6] | Potency [7] | outcome [8] | Potency [9]

C1COCCO1
inactive: outcome [1] | outcome [2] | Potency [3] | outcome [10] | Potency [5] | outcome [6] | Potency [7] | Potency [9]

OCCN1C[C@H](O)[C@@H](O)[C@H](O)[C@H]1CO
inactive: outcome [1] | outcome [2] | Potency [3] | outcome [10] | Potency [4] | Potency [5] | outcome [6] | Potency [7] | outcome [8] | Potency [9]

C=CCn1c(=O)n([C@@H]2O[C@H](CO)[C@@H](O)[C@H]2O)c2nc(N)[nH]c(=O)c21
inactive: outcome [1] | outcome [2] | Potency [3] | outcome [10] | Potency [4] | Potency [5] | outcome [6] | Potency [7] | outcome [8] | Potency [9]

CC(C)c1ccc2oc3nc(N)c(C(=O)O)cc3c(=O)c2c1
inactive: outcome [1] | outcome [2] | Potency [3] | outcome [10] | Potency [4] | outcome [6] | Potency [7] | outcome [8] | Potency [9]

C1CCCCCCCCCCC1
inactive: activity change, negative = cytotoxicity [1] -5.47% [at 19 µM] | viability change, negative = cytotoxic [2] 10.4% [at 19 µM] | Potency [3] | activity change, negative = inhibition [10] -1.81% [at 19 µM] | activity change, negative = inhibition [5] 3.38% [at 19 µM] | activity change, negative = cytotoxicity [6] -1.94% [at 19 µM] | viability change, negative = cytotoxic [7] 0.953% [at 19 µM] | viability change, negative = cytotoxic [8] -0.0913% [at 19 µM] | activity change [9] -0.649% [at 18.9 µM, active compounds read high]
